From PubChem BioAssay come the findings set out here.

Each structure is given as a SMILES string.

The target in assay [1] is Tumor necrosis factor receptor superfamily member 10B (Homo sapiens) (UniProt O14763). Briefly: viability loss of caspase-8 NB7 cells with TRAIL – with/without TRAIL, luminescence panel, confirmation (AID 651596). Particulars: NB7 neuroblastoma + caspase-8, TRAIL sensitization, NB7 Caspase-8, with TRAIL, mean of runs, at 10 µM, stronger effect = higher value.
Experiment in assay [2]: as above
As to conditions: NB7 neuroblastoma + caspase-8, without TRAIL, NB7 Caspase-8, without TRAIL, mean of runs, at 10 µM.

Tumor necrosis factor receptor superfamily member 10B (Homo sapiens), sequence (O14763 whole entry, looked up): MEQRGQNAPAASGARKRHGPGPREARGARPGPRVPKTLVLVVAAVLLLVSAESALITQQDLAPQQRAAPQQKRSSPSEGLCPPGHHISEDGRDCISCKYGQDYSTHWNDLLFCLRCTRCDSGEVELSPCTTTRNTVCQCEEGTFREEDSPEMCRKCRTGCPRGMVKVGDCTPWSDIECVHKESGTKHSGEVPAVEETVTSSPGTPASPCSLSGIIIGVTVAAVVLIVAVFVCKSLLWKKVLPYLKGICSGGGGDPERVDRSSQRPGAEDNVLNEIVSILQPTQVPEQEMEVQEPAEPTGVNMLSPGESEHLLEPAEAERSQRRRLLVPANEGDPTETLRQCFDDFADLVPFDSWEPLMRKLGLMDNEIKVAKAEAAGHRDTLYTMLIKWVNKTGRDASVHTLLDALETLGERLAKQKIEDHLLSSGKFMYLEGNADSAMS

Take `O=C(CSc1nnc(-c2ccccc2)o1)Nc1ccccc1F`: the figures for the activity in assay [1] and in assay [2] were 55.1% and 43.5%, respectively.
Take `COc1cccc(-c2cc3nc(-c4ccccc4)cc(N4CCN(C(=O)c5ccoc5)CC4)n3n2)c1`: the activity in assay [1] stood at 82%; in assay [2], 73.8%.
The corresponding values for `C#CC(=O)N(c1cccc(OC)c1)C(C(=O)NC1CCCC1)c1cccs1` (configuration not stated) are 99.4% and 99.5%.
The corresponding values for `CCOC(=O)c1nnn2c1nc(Nc1cccc(C(F)(F)F)c1)c1ccccc12` are 8.35% and 52.4%.
The corresponding values for `N=c1c2c(n(Cc3ccc(Cl)c(Cl)c3)c3c1CCC3)CCCC2` are 80.6% and 60.1%.
Consider `CCN(CC(=O)N1CCc2ccccc2C1)S(=O)(=O)c1ccc2ccccc2c1`, for which the activity was found to be 42.7% in assay [1] and 62.5% in assay [2].
On the same counts, the results for `Cc1cccc(N2CCN(C(=S)Nc3ccc4nc(N5CCN(C)CC5)cc(C)c4c3)CC2C)c1` (configuration not stated) are 75.8% and 98%.
The corresponding values for `Cc1cccnc1NC(=O)c1sc2ccccc2c1Cl` are 33.3% and 23.5%.
The corresponding values for `CN=c1scc(C)n1/N=C/c1ccc2c(c1)OCO2` are 56.7% and 42.2%.
In the case of `COc1cc2nc(N3CCN(c4cc(C)ccc4C)CC3)nc(N)c2cc1OC`, the activity was 56.7% in assay [1] and 88.7% in assay [2].
As for `O=C(Nc1ccc2c(c1)OCCO2)c1cc2ccccc2o1`, the activity in assay [1] was 82%; in assay [2], 76.8%.
The corresponding values for `CC(OC(=O)c1cc(O)c2ccccc2c1O)C(=O)Nc1ccc(C(N)=O)cc1` (configuration not stated) are 49.5% and 49.2%.
The corresponding values for `Cn1c(=O)n(CCc2ccccc2)c(=O)c2c1nc1n2CCCN1CCc1ccccc1` are 21.1% and 24.9%.
For the compound `Cc1ccc(CSc2nc3ccncc3[nH]2)cc1`, the results for the activity in assay [1] and in assay [2] were 98.5% and 99.2%, respectively.
In the case of `O=C(CN1C(=O)c2ccccc2S1(=O)=O)c1ccccc1F`, the activity in assay [1] was 16.9%; in assay [2] it was 27.8%.
Regarding `C=CCNC(=S)N/N=C/c1ccc(C(F)(F)F)cc1`, the activity in assay [1] was 18.5%; in assay [2], 8.22%.
The corresponding values for `COc1ccc(-c2cc3cccc(OC)c3oc2=O)cc1` are 81.8% and 80.2%.
On the same counts, the results for `C(=N\Nc1nc2ccccc2[nH]1)/c1ccc2ncccc2c1` are 81% and 85.6%.
The corresponding values for `Cc1ccc(NC(=O)CSc2ccc(-c3ccc4c(c3)OCO4)nn2)cc1F` are 39% and 44.9%.
As for `CCCCC1CCC(C(=O)N(CCCC)c2c(N)n(CCCC)c(=O)[nH]c2=O)CC1` (configuration not stated), the activity in assay [1] came to 81.5%; in assay [2] it was 77.5%.
On the same counts, the results for `CC1(C)N=C(N)N=C(N)N1c1ccccc1` are 83.4% and 87.2%.
The corresponding values for `N/C(=N\OC(=O)c1ccc2ccccc2c1)c1ccccc1Cl` are 99.4% and 99.2%.
The corresponding values for `O=C(Nc1ccc(N2CCN(C(=O)c3ccccc3)CC2)cc1)c1cc2ccccc2o1` are 70.8% and 50.3%.
Turning to `CSc1cc(-c2ccc(Cl)cc2)n(Cc2ccccc2)c(=O)c1C#N`, the values for the activity in assay [1] and in assay [2] were 72.2% and 48.5%, respectively.
On the same counts, the results for `COc1ccc2nc(Nc3ccccc3OC)sc2c1` are 68.3% and 59.2%.
The corresponding values for `COc1nn(-c2ccccc2)c(=O)c(Cl)c1Cl` are 92.3% and 96.3%.
For `CS(=O)(=O)c1nc(-c2ccc(Br)cc2)cc(-c2ccccc2)c1C#N`, the activity in assay [1] was determined as 94%; in assay [2], 98.9%.
As to `CCCc1cc(=O)[nH]c(SCC(=O)c2c(N)n(C3CC3)c(=O)[nH]c2=O)n1`, the results for the activity in assay [1] and in assay [2] were 80.3% and 88.8%, respectively.
The corresponding values for `CC1CCc2c(sc(/N=C/c3ccco3)c2C(N)=O)C1` (configuration not stated) are 54.1% and 56.5%.
The corresponding values for `CC(C)c1ccc(C(=O)Nc2cccnc2)cc1` are 57.1% and 56.2%.
The corresponding values for `CC(C)(C)c1ccc(C(=O)O/N=C(\N)Cc2cccs2)cc1` are 98.6% and 77.5%.
Regarding `O=C1CCCCC(=O)[C@H](OC(=O)c2ccccc2)C[C@H](c2ccccc2)O1`, the activity stood at 2.17% in assay [1] and 2.2% in assay [2].
The corresponding values for `O=C(CC1CCCC1)Nc1nc2ccccc2[nH]1` are 49.7% and 62.4%.
On the same counts, the results for `Nc1nc(N)c2nc(-c3ccccc3)c(N)nc2n1` are 74.7% and 80.7%.
Turning to `CCOc1ccc(N/C=C/C(=O)c2ccccc2)c([N+](=O)[O-])c1`, the activity in assay [1] worked out at 92.7%; in assay [2], 89.7%.
As to `COc1cc(NC(=O)Nc2nc(C(N)Cc3ccc(C(F)(F)F)cc3)cs2)cc(OC)c1OC` (configuration not stated), the results for the activity in assay [1] and in assay [2] were 29.9% and 74.6%, respectively.
On the same counts, the results for `C#Cc1ccc(NC(=O)C2(C)CCN2C(=O)c2ccccc2CCc2ccccc2)cc1` (configuration not stated) are 91.2% and 95.9%.
On the same counts, the results for `O=[N+]([O-])c1ccc(-[n+]2ccc3ccccc3c2)c([N+](=O)[O-])c1` are 93.3% and 98.8%.
For `CC(C)c1onc(C(=O)N2CCN(c3ccc(F)cc3)CC2)c1[N+](=O)[O-]`, the activity in assay [1] was 78.8%; in assay [2], 87.6%.
`N/C(=N\OC(=O)c1cccc(Br)c1)c1ccc(Br)cc1`: the activity in assay [1] was 78.1%; in assay [2], 90.1%.
Regarding `C#CCN(C[C@@H]1[C@@H](OC(=O)NCC2CCCCC2)[C@@H](OC(=O)NCC2CCCCC2)Cn2c(=O)ccc(=O)n21)S(=O)(=O)c1ccc(C)cc1`, the activity in assay [1] is 97.7%; in assay [2], 98.3%.
For the compound `CCn1nc(C(=O)NCCc2ccc(S(N)(=O)=O)cc2)c2ccccc2c1=O`, the values for the activity in assay [1] and in assay [2] were 16% and 41.1%, respectively.
The corresponding values for `O=C1c2ccccc2NC(c2ccccc2)N1/N=C/c1ccccc1` (configuration not stated) are 52.5% and 40.1%.
On the same counts, the results for `O=S(=O)(Nc1nc2ccccc2nc1N1CCc2ccccc2C1)c1ccc(Br)cc1` are 55.5% and 66.2%.
On to `COC(=O)c1ccc(-c2nc3cc(N)ccc3o2)cc1`, for which the values for the activity in assay [1] and in assay [2] were 61.9% and 44.6%, respectively.
`Cc1ccc(NC(=S)c2nc3ccccc3s2)cc1`: the activity is 30.7% in assay [1] and 33.8% in assay [2].
